About 83,000 compounds went through this panel and 20% of them were active in at least one assay; those are over-represented in the sample as a whole.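 Treatment: one concentration, 48 hours, 96-well format. Scoring: percent growth, with anything below 10 considered active.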 Activity calls are given as the source filed them.
Assays:
Assay in all cases: NCI-60 one-dose screen, 48 h (100 = growth as untreated, 0 = no growth, -100 = all killed)
Details in all cases: 10 µM unless noted
[1] = test system: NCI-H23 lung
[2] = test system: NCI-H226 lung
[3] = test system: NCI-H322M lung
[4] = test system: HOP-62 NSCLC
[5] = test system: NCI-H460 lung
[6] = test system: HOP-92 NSCLC
[7] = test system: A549/ATCC NSCLC
[8] = test system: 786-0 renal
[9] = test system: COLO 205 colon
[10] = test system: DU-145 prostate
[11] = test system: K-562 leukemia
[12] = test system: MALME-3M melanoma
[13] = test system: MDA-MB-231 breast
[14] = test system: RXF 393 renal
[15] = test system: SF-268 CNS
[16] = test system: SF-295 CNS
[17] = test system: SF-539 CNS
[18] = test system: UACC-257 melanoma
[19] = test system: M14 melanoma
[20] = test system: NCI-H522 lung

Measured: growth

C1CCC([PH+](C2CCCCC2)C2CCCCC2[PH+](C2CCCCC2)C2CCCCC2)CC1.O=C(C1[CH-]CCCC1)C1CCCC[N-]1.[Au] (stereo unspecified)
active: [1] -35% | [2] -60.1% | [3] -48% | [4] -9.03% | [5] -49.6% | [6] -36.8% | [7] -39.9% | [8] -77.2% | [9] -45% | [10] -38.7% | [11] 5.08% | [12] -66.3% | [13] -54.9% | [14] -95.2% | [15] -28.5% | [16] -46.8% | [17] -87.9% | [18] -45.6% | [19] -52.2%

Clc1ccc(N2COOC3(OOC2)C2CC4CC(C2)CC3C4)cc1
inactive: [1] 22% | [2] 95.8% | [3] 76.4% | [4] 45.9% | [5] 61.5% | [7] 47.4% | [9] 101% | [10] 85% | [11] 29.9% | [12] 26.3% | [13] 82.9% | [14] 101% | [15] 58.1% | [16] 70.6% | [17] 23.5% | [18] 85.8% | [19] 65.9%
active: [6] -23.1% | [8] -4.34%

CC[C@H](C)[C@@H]1OC(=O)C(C)(C)[C@H](O)[C@H](Cc2ccccc2)OC(=O)[C@H](C(C)C)OC(=O)[C@@H](NC(=O)c2cccc(NC=O)c2O)[C@@H](C)OC1=O
inactive: [1] 36.4% | [2] 51.2% | [3] 78.9% | [4] 45% | [5] 19% | [6] 68% | [7] 49.5% | [8] 64.5% | [9] 43.6% | [10] 62.7% | [12] 77.4% | [13] 59.1% | [14] 87.1% | [15] 62.1% | [16] 28% | [17] 52.8% | [18] 32.3% | [19] 62.8%

COc1ccc(N(CC(=O)NCCC[Te]c2ccccc2)C(=O)CNC(=O)OC(C)(C)C)cc1
inactive: [8] 73.3% | [9] 86.9% | [10] 48.9% | [11] 97% | [12] 137% | [14] 114% | [15] 24.2% | [18] 109%
active: [1] -15.5% | [2] 1.45% | [3] -6.97% | [4] 1.88% | [5] -23.9% | [6] -19.9% | [7] -9.26% | [13] 1.63% | [16] -10.8% | [17] -9.65% | [19] 9.09%

Cc1cc(N(CCCl)CCCl)ccc1C=Nc1ccccc1-c1ccccc1
inactive: [1] 60.8% | [3] 101% | [4] 54.6% | [5] 16.4% | [6] 84.4% | [7] 59.6% | [8] 52.1% | [9] 86.1% | [10] 61.2% | [11] 85% | [12] 77.1% | [13] 94.4% | [14] 45.5% | [15] 62.8% | [16] 27.2% | [17] 61.7% | [18] 55.3% | [19] 75.8%
active: [2] -38.8%

Cc1ccc(S(=O)(=O)C(Cl)(Cl)Cl)cc1
inactive: [1] 98.3% | [3] 105% | [4] 90.2% | [5] 104% | [6] 82.3% | [20] 76.2% | [7] 77.2% | [8] 88.5% | [9] 99.4% | [10] 109% | [11] 93.3% | [12] 92.5% | [13] 95.8% | [14] 102% | [15] 97.5% | [16] 91.1% | [17] 99.9% | [18] 86.1% | [19] 94.6%

ClCCN(CCCl)Cc1ccc(Nc2ccnc3cc(Cl)ccc23)cc1
active: [5] 2.98% | [6] -4.98% | [20] -34.7% | [8] 8.84% | [14] -59.1% | [17] -20.2%
inactive: [1] 36.6% | [3] 79% | [4] 31.3% | [7] 39.2% | [9] 50.6% | [10] 18.6% | [11] 35.6% | [12] 57.4% | [13] 56.3% | [15] 25.3% | [18] 56.2% | [19] 49.7%

Cc1cc(NC(=O)NCc2ccc(N3C(N)=NC(N)=NC3(C)C)cc2)ccc1S(=O)(=O)F
active: [5] 4.48% | [7] -3.03%
inactive: [1] 29.2% | [3] 54.7% | [4] 23.4% | [6] 88.9% | [20] 16.5% | [8] 26.2% | [9] 29.3% | [10] 42.7% | [12] 56.9% | [13] 58.5% | [15] 31.6% | [16] 27.9% | [17] 19.5% | [19] 29.5%

CCC1(C(C)C)C(=O)NC(=S)NC1=O
inactive: [1] 117% | [3] 106% | [4] 102% | [5] 102% | [6] 91.5% | [7] 95.7% | [8] 108% | [9] 123% | [10] 115% | [11] 107% | [12] 111% | [13] 114% | [14] 94.8% | [15] 96.1% | [17] 94.3% | [18] 92.2% | [19] 106%

CO[C@H]1CC[C@@]2(C)C(=CC[C@@H]3[C@@H]2CC[C@]2(C)C(=O)C(=O)C[C@@H]32)C1
inactive: [1] 99.5% | [3] 120% | [4] 106% | [5] 102% | [6] 83.7% | [20] 98% | [7] 111% | [8] 107% | [9] 118% | [10] 116% | [11] 101% | [12] 111% | [13] 103% | [14] 26.3% | [15] 103% | [16] 110% | [17] 104% | [18] 120% | [19] 102%

COc1ccc2c(c1)c(-c1nc(-c3c[nH]c4ncccc34)cs1)cn2CCN1CCOCC1
inactive: [1] 57.3% | [3] 57.3% | [4] 27.4% | [5] 40.8% | [6] 28.8% | [20] 44.5% | [7] 51.2% | [8] 55.5% | [9] 61.6% | [10] 45.3% | [11] 38.3% | [12] 71% | [13] 51% | [14] 53.7% | [15] 60.9% | [16] 62% | [17] 48.2% | [18] 92.1% | [19] 49.4%

Oc1c(O)c(Cl)c(Cl)c(Cl)c1Cl
active: [6] 1.08% | [20] -19.6% | [14] 7.31% | [16] 9.55% | [18] -9.22%
inactive: [1] 26.7% | [3] 44.5% | [4] 40.1% | [5] 15.4% | [7] 20.5% | [8] 57.2% | [9] 69.8% | [10] 47.5% | [11] 24.2% | [12] 64.7% | [13] 44.8% | [15] 24.2% | [17] 20.9% | [19] 39.6%

CCOC(=O)N[C@H]1CCc2c(Br)c(OC)c(OC)c(OC)c2-c2ccc(SC)c(=O)cc21
active: [5] -7.92% | [6] -4.54% | [8] 9.3% | [9] 5.51% | [10] -19.5% | [11] 5.89% | [13] -7.24% | [17] -31.9% | [19] 0.572%
inactive: [1] 31.2% | [3] 35.3% | [4] 34.9% | [20] 13.2% | [7] 20.9% | [12] 35.1% | [14] 12.8% | [15] 17.5% | [16] 10.8% | [18] 67.5%

C/C(Cc1ccc(Cl)cc1)=C(\c1ccc(OCCN2CCOCC2)cc1)c1ccc(OC(=O)Cc2ccccc2)cc1
inactive: [1] 92.9% | [3] 83% | [4] 102% | [5] 95.8% | [6] 77.2% | [20] 69.7% | [7] 78.9% | [8] 92.6% | [9] 99.8% | [10] 107% | [11] 79.5% | [12] 99% | [13] 96.5% | [14] 94.7% | [15] 95.6% | [16] 99.9% | [17] 108% | [18] 86.1% | [19] 89.4%

Cn1cc(-c2csc(-c3cn(CCN4CCOCC4)c4ccccc34)n2)c2cccnc21
inactive: [1] 62.6% | [3] 84.8% | [4] 55.3% | [5] 75.3% | [6] 48.6% | [20] 40.6% | [7] 63% | [8] 75.5% | [9] 51.2% | [10] 89.1% | [11] 44.8% | [12] 81.4% | [13] 69.8% | [14] 93.7% | [15] 79.8% | [16] 72.2% | [17] 73.2% | [18] 90.7% | [19] 39%

Nc1nnnc2nc[nH]c12
active: [4] -11.4% | [6] 1.91% | [8] 0.102% | [9] 6.07% | [10] 3.72% | [11] 4.73% | [16] 0.603% | [19] -35.4%
inactive: [1] 31% | [3] 28.1% | [5] 20.6% | [20] 14.6% | [7] 34.4% | [12] 34.8% | [13] 14.5% | [14] 11.6% | [15] 28.6% | [17] 14.3%

— PubChem BioAssay (NCI)
